MITF inhib – inhibitors of MITF. inhibition, % (no concentration beside the values). TRPM1 promoter luciferase, luminescence, 24 h. AID 2240. 37,000 compounds, 0.28% hits; in the data active means inhibition above about 85%; inconclusive means no clear call, values can overlap the other calls; inactive means below about 68%;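 further: human melanocyte line stably carrying TRPM1 promoter luciferase reporter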
Hedgehog inh – Sonic Hedgehog pathway inhibition | Shh-LIGHT2 Gli-luciferase reporter, 30 h | inhibition, % (test concentration not listed) | 22,000 compounds, 2.1% hits;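 active means mean inhibition across valid replicates above about 65%, limit read from the data; inconclusive means mean under the limit, yet half or more replicates past it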;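 further: pathway switched on by Shh-conditioned medium diluted 1 in 25 in low serum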
NOMO-1 viab – STK33 inhibitor candidate reducing NOMO-1 cell viability | NOMO-1 AML viability, CellTiter-Glo luminescence, 72 h | inhibition, % (no concentration beside the values) | 37,000 compounds, 7.5% hits; in the data active means inhibition above about 80%; inconclusive means no clear call, values can overlap the other calls
Active calls of the source: *. Compounds with a hit are over-represented: about 7.8% of the library has one in this group of screens.

COc1ccc(NC(=O)Nc2cccc3c2O[C@H](CN(C)Cc2ccccc2)[C@@H](C)CN([C@@H](C)CO)C3=O)cc1 was read as MITF inhib -15, Hedgehog inh -32 and NOMO-1 viab 63.
CC(=O)Nc1ccccc1NC(=O)COc1ccc(Br)cc1Cl was read as MITF inhib 25 and NOMO-1 viab 33.
For CC1(C)Cc2c(sc3nc(SCC(=O)c4ccccc4)nc(N)c23)CS1 the results were MITF inhib -21 and NOMO-1 viab 27.
`O=C(O)CN(c1ccccc1)S(=O)(=O)c1ccc(Cl)cc1` gave MITF inhib -6 and NOMO-1 viab 8.
N#Cc1ccccc1CSc1nc2ccc(NC(=O)c3ccc(F)cc3)cc2s1 was read as MITF inhib 1 and NOMO-1 viab 30.
`CCOC(=O)C1=C(CSc2ccc(Cl)cc2)NC(=O)NC1c1cc(C)ccc1C` (stereo unspecified) gave MITF inhib -30, Hedgehog inh 48 and NOMO-1 viab 115*.
For COCCN1C(=O)/C(=C/c2cn(CC(=O)OC)c3ccccc23)C(=O)N(c2ccccc2)C1=O the results were MITF inhib -5, Hedgehog inh -2 and NOMO-1 viab 28.
CCC(Sc1nnc(N)s1)C(=O)Nc1sc2c(c1C#N)CCCC2 (stereo unspecified) was read as MITF inhib -30 and NOMO-1 viab -17.
C[C@H]1CN([C@@H](C)CO)C(=O)c2cccc(NS(=O)(=O)c3ccc(F)cc3)c2O[C@@H]1CN(C)Cc1ccc(C(=O)Nc2ccccc2N)cc1 was read as MITF inhib 27 and NOMO-1 viab 94*.
O=C(Nc1ccc2c(c1)OCO2)C(=S)NCc1ccccc1 was read as MITF inhib -39, Hedgehog inh 5 and NOMO-1 viab -2.
For C[C@H]1CN([C@@H](C)CO)C(=O)Cc2cc(NS(=O)(=O)c3ccc(F)cc3)ccc2O[C@H]1CN(C)Cc1ccc(-c2ccccc2)cc1 the results were MITF inhib 0, Hedgehog inh -5 and NOMO-1 viab 108*.
CCOc1ccc(C(Nc2cccc(C)n2)c2ccc3ccc(C)nc3c2O)cc1 (stereo unspecified) was read as MITF inhib 49 and NOMO-1 viab 106*.
Screening C[C@@H]1CN([C@H](C)CO)C(=O)c2cccc(NC(=O)NC3CCCCC3)c2O[C@H]1CN(C)CC1CCCCC1 returned MITF inhib 30, Hedgehog inh 25 and NOMO-1 viab 104*.
C[C@@H]1CN([C@H](C)CO)C(=O)Cc2cc(NC(=O)Nc3ccc(F)cc3)ccc2O[C@@H]1CN(C)S(=O)(=O)c1ccc(Cl)cc1 was read as MITF inhib 24, Hedgehog inh 26 and NOMO-1 viab 6.
`C[C@@H]1CN([C@@H](C)CO)C(=O)c2cccc(NC(=O)CCCCCC(=O)Nc3ccccc3N)c2O[C@H]1CN(C)C` gave MITF inhib 5 and NOMO-1 viab 32.
For C[C@H](CO)N1C[C@H](C)[C@H](CN(C)Cc2ccc(C(F)(F)F)cc2)Oc2ccc(NC(=O)Nc3ccc(C(F)(F)F)cc3)cc2CC1=O the results were MITF inhib 17, Hedgehog inh -3 and NOMO-1 viab 129*.
CCOC(=O)c1sc2ncn(CC(=O)Nc3cccc(Br)c3)c(=O)c2c1C was read as MITF inhib 14 and NOMO-1 viab 39.
For COc1c(-c2ccccc2)oc2c(CC=C(C)C)c3c(c(OC)c2c1=O)C=CC(C)(C)O3 the results were MITF inhib 3, Hedgehog inh -8 and NOMO-1 viab 28.
For C[C@@H]1CCCCO[C@H](CN(C)Cc2ccncc2)[C@@H](C)CN([C@H](C)CO)C(=O)c2cc(NC(=O)Nc3ccc(F)cc3)ccc2O1 the results were MITF inhib -11 and NOMO-1 viab 12.
For O=C(Oc1ccc2cc(OC(=O)c3ccccc3)ccc2c1)c1ccccc1 the results were MITF inhib -19 and NOMO-1 viab -3.
Screening O=C(CSc1nc(O)cc(=O)n1-c1ccccc1)N1CCc2ccccc21 returned MITF inhib -4 and NOMO-1 viab -17.
For CSc1nc(-c2cccnc2)nc(-c2ccc(OC(F)(F)F)cc2)c1C#N the results were MITF inhib -14, Hedgehog inh 10 and NOMO-1 viab 12.
Screening Cc1nn(C)c(C)c1NC(=O)CSc1nnc(-c2cccc(Br)c2)n1-c1ccccc1 returned MITF inhib 7 and NOMO-1 viab -9.
Screening CCOC(=O)C(C)Oc1ccc2c(-c3ccccc3)cc(=O)oc2c1 (stereo unspecified) returned MITF inhib -11, Hedgehog inh 5 and NOMO-1 viab 109*.
`Cc1ccc(NCC(O)CSc2nc3c(cc2C#N)CCCC3)cc1` (stereo unspecified) gave MITF inhib -9 and NOMO-1 viab -22.
Screening COc1cccc(NC(=O)CSc2ncnc3scc(-c4ccc(C)cc4)c23)c1 returned MITF inhib 32 and NOMO-1 viab -4.
For O=C(CSc1nc(-c2ccccc2)c(-c2ccccc2)[nH]1)Nc1ccccc1F the results were MITF inhib 28 and NOMO-1 viab 44.
COc1ccc([N+](=O)[O-])cc1NC(=O)C(C)N(c1ccc(C)cc1)S(C)(=O)=O (stereo unspecified) was read as MITF inhib 34 and NOMO-1 viab 112*.
Screening O=C(Cn1cnc2ccccc2c1=O)Nc1ccc(F)cc1F returned MITF inhib -8 and NOMO-1 viab -8.
For C[C@H](CO)N1C[C@H](C)[C@H](CN(C)Cc2ccc(Cl)c(Cl)c2)Oc2ccc(NC(=O)Nc3ccc(F)cc3)cc2C1=O the results were MITF inhib 5 and NOMO-1 viab -11.
For Cc1ccc(S(=O)(=O)Nc2cccc3c2O[C@H](CN(C)CC2CCCCC2)[C@@H](C)CN([C@@H](C)CO)C3=O)cc1 the results were MITF inhib -1, Hedgehog inh -7 and NOMO-1 viab -9.
CCc1ccc[n+](OC(=O)N(CC)CC)c1 was read as MITF inhib 5 and NOMO-1 viab 102*.
`C[C@@H]1CN([C@H](C)CO)C(=O)c2cccc(NC(=O)C3CCCCC3)c2O[C@H]1CN(C)CC1CCCCC1` gave MITF inhib 18, Hedgehog inh 6 and NOMO-1 viab 111*.
For CC1=CC(O)C2/C=C/CCC3OC3(C)C(O)CC(=O)C23C(=O)NC(CC(C)C)C13 (stereo unspecified) the results were MITF inhib -15, Hedgehog inh -8 and NOMO-1 viab 55.
For CCn1c2ccccc2c2cc(NC(=O)CN(C)S(=O)(=O)c3ccc(Cl)cc3)ccc21 the results were MITF inhib 19 and NOMO-1 viab 15.

From PubChem BioAssay
